In ChEMBL document CHEMBL4513146, “CO-ADD screening of Karazin Kharkiv National University (Ukraine) compounds”:
Measured potencies and affinities stand elsewhere.

Columns and labels:
Klebsiella pneumoniae = settings: Concentration 32 ug.mL-1;; ASSAY_TEST Inhibition of Bacterial Growth; detection method Absorption (OD600); MEDIA CAMHB; plate type 384well; NBS; CORNING #3640; time 18 hr
Candida albicans = settings: Concentration 32 ug.mL-1; ASSAY_TEST Inhibition of Fungal Growth; detection method Absorption (OD530)
Cryptococcus neoformans = settings: Concentration 32 ug.mL-1; ASSAY_TEST Inhibition of Fungal Growth; detection method Resazurin; Absorption (OD600-OD570); plate type 384well; NBS; CORNING #3640

Structure (SMILES)	Inhibition (Klebsiella pneumoniae) [%]	Inhibition (Candida albicans) [%]	Inhibition (Cryptococcus neoformans) [%]
CCC(C)NC(=O)Cn1nc2n(Cc3cccs3)c(=O)c3sccc3n2c1=O (stereo not drawn)	6.55	0.06	-19.39
CC(C)CCNC(=O)CSc1nnc2c(=O)n(-c3ccc(F)cc3)ccn12	11.65	4.94	-13.8
COc1cccc(C(=O)Cn2nc3n(CCC(C)C)c(=O)c4sccc4n3c2=O)c1	-2.35	8.83	-5.93
Cc1ccc(NC(=O)Cn2c(=O)c3nnc(C(C)C)n3c3ccccc32)c(C)c1	5.02	1.04	-15.61
COc1ccc(-c2cc3c4nnc(SCC(=O)Nc5ccc(C)cc5Cl)n4ccn3n2)cc1	11.06	0.54	-30.51
COCCCNC(=O)CSc1nnc2c(=O)n(Cc3ccccc3)ccn12	17	2.41	-23.49
COc1cccc(-n2ccn3c(SCC(=O)Nc4ccccc4Cl)nnc3c2=O)c1	9.92	1.92	-13.6
CC(=O)c1ccc(NC(=O)Cn2c(=O)c3nnc(C(C)C)n3c3ccccc32)cc1	9.51	0.56	-14.82
COc1ccc(-c2cc3c4nn(CC(=O)Nc5ccccc5Cl)c(=O)n4ccn3n2)cc1	4.39	6.88	-15.65
Cc1cccc(Cn2nc3n(CCc4ccccc4)c(=O)c4sccc4n3c2=O)c1	3.95	-1.37	-11.78
O=S(=O)(c1cccn2cnnc12)N(Cc1cccc(Cl)c1)c1cc(F)cc(F)c1	8.32	1.62	-7.91
COc1ccc(NC(=O)Cn2nc3nc(Nc4ccc(F)cc4)ccn3c2=O)cc1Cl	7.26	4.14	-6.17
CSc1cccc(NC(=O)Cn2nc3c(Oc4cc(C)cc(C)c4)nccn3c2=O)c1	7.88	2.48	-9.76
N#CCn1nc2n(Cc3ccccc3)c(=O)c3ccc(C(=O)NC4CCCCC4)cc3n2c1=O	4.19	1.65	-13.83
CCCCn1c(=O)c2sccc2n2c(=O)n(CC(=O)N3CCC(Cc4ccccc4)CC3)nc12	0.07	-1.21	-0.28
O=C(Cn1nc2c(Oc3ccccc3)nccn2c1=O)Nc1ccc(F)cc1Cl	3.51	0.77	-10.04
Cc1ccc(C)c(NC(=O)Cn2nc3c(Sc4ccccc4)nccn3c2=O)c1	3.53	1.24	-8.99
O=c1c2nn(Cc3cccc([N+](=O)[O-])c3)c(=O)n2ccn1-c1ccccc1	9.21	0.04	-10.2
O=C(Cn1nc2c3sc(N4CCCC4)nc3ncn2c1=O)Nc1ccccc1Br	2.42	1.39	-9.14
CCCCc1ccc(NC(=O)Cn2nc3c(Sc4ccccc4)nccn3c2=O)cc1	5.15	28.09	-10.74
Cc1cc(C)cc(N(Cc2cccc(F)c2)S(=O)(=O)c2cccn3c(C)nnc23)c1	2.61	2.81	-7.1

Structure (SMILES)	Inhibition (Klebsiella pneumoniae) [%]	Inhibition (Candida albicans) [%]	Inhibition (Cryptococcus neoformans) [%]
CC(C)c1nnc2c(SCC(=O)N3CCN(c4ccccc4F)CC3)nc3ccccc3n12	4.71	-5.14	-28.6
O=c1n(Cc2cccc(C(F)(F)F)c2)nc2c(S(=O)(=O)N3CCCCCC3)cccn12	7.16	2.16	-9.24
O=C(CCc1nnc2c(N3CCCCC3)nc3ccccc3n12)NCc1ccccc1Cl	12.77	4.01	-16.16
O=S(=O)(c1cccn2cnnc12)N(Cc1cccc(Cl)c1)c1ccc(F)cc1	7.99	-0.14	-8.04
CCc1cccc(C)c1NC(=O)Cn1nc2ccc(SCc3ccc(Cl)cc3)nn2c1=O	2.49	52.47	-13.19
COc1ccc(NC(=O)Cn2nc3c(SCc4ccc(Cl)cc4)nccn3c2=O)cc1	5.73	-0.37	-4.83
Cc1nnc2ccc(S(=O)(=O)N(Cc3ccccc3F)c3cc(F)cc(F)c3)cn12	-4.61	2.54	-9.43
Cc1cccc(Sc2nccn3c(=O)n(CC(=O)N4CCN(c5ccc(F)cc5)CC4)nc23)c1	-8.7	3.19	-30.97
CC(C)c1nnc2c(=O)n(CC(=O)Nc3ccc(Cl)c(Cl)c3)c3ccccc3n12	5.02	3.27	-9.31
O=c1c2nnc(SCc3ccc(Cl)cc3)n2ccn1-c1ccc(F)cc1	9.2	1.38	-5.79
COc1cccc(-n2ccn3c(SCC(=O)c4ccc(C)cc4C)nnc3c2=O)c1	16.45	4.51	-10.37
O=C(CSc1nnc2c(=O)n(Cc3ccc(F)cc3)ccn12)NCC1CCCO1 (stereo not drawn)	11.7	1.72	-16.29
COc1cccc(NC(=O)Cn2nc3c4cc(-c5ccc(Cl)cc5)nn4ccn3c2=O)c1	8.34	4.47	-4.67
COc1cccc(-n2ccn3c(-c4ccc([N+](=O)[O-])cc4)nnc3c2=O)c1	6.14	1.66	-18.73
CCOC(=O)c1ccccc1NC(=O)Cn1nc2c3sc(N4CCCC4)nc3ncn2c1=O	9.28	9.32	-6
CC(=O)c1ccc(NC(=O)Cn2nc3ccc(Sc4ccccc4)nn3c2=O)cc1	-6.33	15.65	-7.51
O=c1c2nnc(SCc3ccc(F)cc3)n2ccn1-c1ccc(Br)cc1	4.74	2.87	-8.82
O=C(Cn1nc2c(Sc3cccc(F)c3)nccn2c1=O)Nc1ccc(F)c(Cl)c1	-2.81	9.34	-8.73
O=c1c2nnc(SCc3ccc(Cl)cc3)n2ccn1-c1ccc(F)c(F)c1	10.1	4.2	-5.11
COc1cc(OC)c(NC(=O)Cn2nc3c(Sc4ccc(C)cc4C)nccn3c2=O)cc1Cl	6.06	4	-14.9
CCOc1ccc(NC(=O)Cn2nc3c4cc(-c5ccc(C)c(C)c5)nn4ccn3c2=O)cc1	8.27	0.04	-13.03

Structure (SMILES)	Inhibition (Klebsiella pneumoniae) [%]	Inhibition (Candida albicans) [%]	Inhibition (Cryptococcus neoformans) [%]
COc1ccc(C(=O)CSc2nnc3c(=O)n(-c4cccc(OC)c4)ccn23)cc1	12.72	5.69	-12.42
O=c1c2sccc2n2c(=O)n(Cc3cccc(C(F)(F)F)c3)nc2n1Cc1cccs1	15.22	35.9	-33.79
Cn1c(=O)c2sccc2n2c(=O)n(CCOc3ccccc3)nc12	1.76	-1.1	-29.95
Cc1ccc(-c2ccc3nn(CC(=O)Nc4ccc(Cl)cc4)c(=O)n3n2)cc1C	17.23	0.13	-13.82
Cc1cc2nn(CC(=O)Nc3cccc(C)c3C)c(=O)n2c(Nc2ccc(C)c(F)c2)n1	16.72	5.25	-5.98
CCc1nnc2c(SCC(=O)Nc3ccc4c(c3)OCCO4)nc3ccccc3n12	7.64	5.98	-5.14
Cc1ccc(F)cc1NC(=O)CSc1nc2ccccc2n2c(C)nnc12	10	1.14	-19.09
CCc1ccc(NC(=O)Cn2nc3cc(C)nc(Nc4ccc(F)c(C)c4)n3c2=O)cc1	8.35	8.83	-9.39
COc1ccc(NC(=O)Cn2nc3ccc(SC4CCCCC4)nn3c2=O)cc1OC	8.74	4.98	-24.6
COc1ccc(NC(=O)c2ccc3nn(CC(=O)Nc4ccc(C(C)=O)cc4)c(=O)n3c2)cc1	4.63	12.89	-6.52
Cc1cc(F)ccc1NC(=O)Cn1nc2c(SCc3ccc(Cl)cc3)nccn2c1=O	8.05	13.65	-20.69
CCc1ccccc1NC(=O)CSc1nnc2ccc(C(=O)Nc3cccc(F)c3)cn12	6.52	8.2	-4.61
Cc1ccc(NC(=O)Cn2nc3ccc(SCc4ccc(Cl)cc4)nn3c2=O)cc1	-9.13	7.44	-7.75
C=Cc1ccc(CN(c2ccc(CC)cc2)S(=O)(=O)c2cccn3c(C)nnc23)cc1	2.48	4.32	-7.66
Cc1ccc(NC(=O)Cn2nc3c(Sc4ccccc4)nccn3c2=O)c(Br)c1	0.72	22.67	-9.68
COC(=O)c1ccccc1NC(=O)Cn1nc2c3cc(-c4ccc(Cl)cc4)nn3ccn2c1=O	3.97	0.23	-15.71
CCc1ccc(NC(=O)Cn2nc3c(=O)n(-c4ccc(Br)cc4)ccn3c2=O)cc1	-9.6	4.29	-8.7
Cc1ccc2c(c1)N(C(=O)Cn1nc3ccc(Sc4ccccc4)nn3c1=O)CCO2	4.6	-1.78	-5.73
Cc1ccc(NC(=O)CSc2nnc3n(CC4CCCO4)c(=O)c4sccc4n23)cc1F (stereo not drawn)	6.62	-2.27	-15.18
